Test results published in PubChem BioAssay (NCI).
Compounds without any hit were thinned out: in the full panel of roughly 83,000, 20% have a hit.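 Cells were grown in 96-well plates and exposed to the test compound at a single concentration for 48 hours; results are reported as percent growth, with values below 10 considered active.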 Values without a mark were called inactive. Calls of active or inactive are those of the source.

Key:
Assay in all cases: NCI-60 one-dose screen, 48 h (100 = growth as untreated, 0 = no growth, -100 = all killed)
Details in all cases: 10 µM unless noted
[1] = test system: NCI-H226 lung
[2] = test system: NCI-H322M lung
[3] = test system: HOP-62 NSCLC
[4] = test system: NCI-H460 lung
[5] = test system: HOP-92 NSCLC
[6] = test system: NCI-H522 lung
[7] = test system: 786-0 renal
[8] = test system: COLO 205 colon
[9] = test system: DU-145 prostate
[10] = test system: A549/ATCC NSCLC

Compound	growth [1]	growth [2]	growth [3]	growth [4]	growth [5]	growth [6]	growth [7]	growth [8]	growth [9]	growth [10]
Cc1ccccc1NC(=O)/C=C/c1ccc(OCCOc2ccc3c(C)cc(=O)oc3c2)cc1	92.9%	92.2%	110%	91.8%	93.1%	85.1%	110%	103%	100%	–
CCCC(=O)NC(c1cccnc1)c1cc(C)c2cccnc2c1O (centres undefined)	52.6%	32.4%	34.4%	19.3%	49.1%	–	38.9%	12.7%	47.2%	48.4%
CCN(CC)c1ccc(C=O)c(OCc2cn(CC(=O)Nc3ccc(Cl)cc3)nn2)c1	77.5%	94.9%	89.9%	52%	81.4%	–	72.9%	111%	81%	87.9%
COc1cccc(COc2ccc(/C=C3/C(=O)Nc4cc(Cl)ccc43)cc2)c1	84.9%	83.9%	85.4%	103%	79.8%	–	102%	102%	98.5%	92.4%
N#Cc1ccc(/C=N/NC(=O)c2[nH]c3ccc(Br)cc3c2-c2ccccc2)s1	46.9%	45.9%	26.9%	3.12% (active)	33.9%	-22.7% (active)	10.2%	-13.3% (active)	19.3%	–
Cc1cccc2sc(/N=C(\N)C(Br)Br)nc12	42.8%	48.8%	67%	1.4% (active)	47.6%	–	31.6%	27%	4.67% (active)	37.4%
N#Cc1c(-c2ccc(F)cc2)nc2c(C#N)c(Nc3ccccc3)nn2c1N	112%	105%	97.3%	106%	92.5%	–	86.9%	110%	103%	101%
N=C1CC(=O)NN1C(=O)CSc1nc2sc3c(c2c(=O)n1-c1ccc(Cl)cc1)CCCC3	103%	103%	90.3%	101%	80.1%	–	94.2%	123%	111%	102%
Clc1ccc(-c2cn3cc(Cc4ccc(Cl)c(Cl)c4)sc3n2)cc1	85.7%	70.5%	70.4%	22.5%	81.8%	76%	84%	42.7%	69.6%	–
COc1cccc(-c2nn(-c3ccccc3)cc2-c2ccnc(N3CCN(C(=O)Nc4ccc(F)cc4)CC3)c2)c1	66.7%	79.2%	102%	69.5%	63.1%	–	68.1%	64.7%	67.5%	55.9%
Cn1ccnc1C(=O)/C=C/c1ccc(NC(=O)Nc2ccccc2)cc1	35.9%	28.8%	16.1%	-56.7% (active)	57.4%	–	5.89% (active)	11.1%	4.23% (active)	6.79% (active)
Cc1ccc2ccc3ccc(C)nc3c2n1.Cc1ccc2ccc3ccc(C)nc3c2n1.Oc1c(Cl)cc(Cl)c2ccc(CN3CCCCC3)nc12.[Ru]	-69% (active)	-83.4% (active)	-57.2% (active)	-15.2% (active)	-86.5% (active)	–	-87.7% (active)	-74.2% (active)	-93.3% (active)	-42.7% (active)
CCOc1ccc2nc(NC(=O)c3ccc(C(F)(F)F)cc3)sc2c1	107%	107%	118%	101%	139%	–	99.6%	117%	105%	101%
Clc1ccc2c(NCCCn3ccnc3)c3oc4ccc(Cl)cc4c3nc2c1	57.8%	71%	66.6%	11.1%	57.4%	–	41.6%	96.5%	92%	–
CCOC(=O)c1csc(NC(=O)CSc2nc3sc4c(c3c(=O)n2-c2ccc(Cl)cc2)CCCC4)n1	101%	101%	101%	100%	77.8%	–	103%	133%	107%	–
Cc1ccc(-c2nc(C(Cl)Cl)nc3cc(-c4ccccc4)nn23)cc1	76.4%	-36.8% (active)	-16.7% (active)	-73.5% (active)	-3.62% (active)	–	62.4%	-69.4% (active)	-26.3% (active)	-56.3% (active)
CCC/C=C/C=C/C(=O)N[C@@H](Cc1cc(F)cc(F)c1)C(=O)N[C@@H]1C(=O)N2CCC[C@H]2C(=O)N2CCCC[C@H]2C(=O)N[C@@H](C)C(=O)N2C[C@H](C)C[C@H]2C(=O)O[C@H]1C	19.9%	36.5%	–	11.9%	23%	–	37.8%	-54.1% (active)	22.6%	–
Cc1cccc(/C=C/c2nn3c(-c4ccco4)nnc3s2)c1	96.5%	94.4%	–	102%	119%	95.2%	97.6%	107%	105%	95.3%
N#Cc1nc(-c2ccccc2)oc1S(N)(=O)=O	103%	100%	–	93.3%	77.3%	-44.5% (active)	51.1%	96.7%	82.5%	–
CC(C)(C)Nc1nc2c(OCCc3ccccc3)cccn2c1-c1ccccc1Cl	-0.3% (active)	8.57% (active)	–	0.335% (active)	-74.8% (active)	-13.4% (active)	6.01% (active)	-76.6% (active)	21.1%	11.6%
CCOC(=O)c1sc(NCC(=O)Nc2cccc([N+](=O)[O-])c2)c(C(=O)OCC)c1C	-33.7% (active)	-8.8% (active)	–	2.96% (active)	-19.5% (active)	-41.5% (active)	-12.4% (active)	-33.4% (active)	-6.75% (active)	–
C[C@@H](Nc1c(C#N)cnc2ccc(-c3cnc(N)nc3)cc12)c1ccccc1	18.8%	-6.52% (active)	–	13.3%	-10.5% (active)	-2.38% (active)	13.5%	17.3%	12.8%	–
N[C@@H](Cc1cn(-c2ccnc3ccccc23)nn1)C(=O)O	109%	102%	–	112%	101%	101%	104%	112%	110%	101%
O=C1Nc2ccccc2Oc2ccc(S(=O)(=O)CC3CO3)cc21 (centres undefined)	95.7%	93.7%	–	79.5%	88.8%	–	98.1%	50.1%	61.2%	–
C#Cc1nc(C2=C(C)C(OC(=O)CCC(=O)O)CC2)cs1 (centres undefined)	106%	104%	–	107%	106%	101%	-86.5% (active)	122%	106%	90.7%
c1ccc2c(NCCCN3CCOCC3)c3oc4ccccc4c3nc2c1	-11.3% (active)	-17.5% (active)	–	0.606% (active)	-22.9% (active)	–	6.38% (active)	-67.8% (active)	2.98% (active)	-62.1% (active)
Nc1cc(-c2c[nH]c3ccc(Cl)cc23)nc2cc(-c3c[nH]c4ccc(Cl)cc34)nn12	71.3%	56.8%	–	12.1%	28.9%	–	60.5%	93.2%	53.4%	44.2%
COc1cc(/C=C/C(=O)c2ccc(F)cc2)ccc1Oc1nc(NCCO)nc(N2CCOCC2)n1	87.8%	97.4%	–	94.2%	94.2%	64.9%	98.3%	122%	98.4%	101%

Compound	growth [1]	growth [2]	growth [3]	growth [4]	growth [5]	growth [6]	growth [7]	growth [8]	growth [9]	growth [10]
COC(=O)C1CN(S(=O)(=O)/N=C2\NC(=O)NC2=C(Cl)Cl)C1	106%	102%	–	108%	98.9%	99.1%	104%	124%	116%	101%
C#C[C@]1(O)CC[C@H]2[C@@H]3CC=C4c5sc(Nc6ccc(Cl)cn6)nc5CC[C@]4(C)[C@H]3CC[C@@]21C	77.1%	82.3%	–	28.3%	59.5%	67.7%	-78.8% (active)	88.8%	63.4%	–
O=C1Nc2ccc(Cl)cc2/C1=C/c1ccc(OCC(=O)c2ccc(Br)cc2)cc1	78.7%	84.7%	–	94.7%	72%	95.9%	103%	98.5%	103%	102%
COc1ccc(-c2nc3ccc(-c4nnc(SCC(=O)Nc5ccc(C(C)=O)cc5)o4)cc3[nH]2)cc1	100%	110%	–	103%	114%	–	105%	113%	110%	112%
COc1cc(/C=C/C(=O)c2cc(OC)c(OC)c(OC)c2)ccc1OCc1ccccc1	48.6%	45.5%	–	22.4%	58.4%	–	40.1%	93.4%	27.2%	38.8%
CCOC(=O)c1sc(N)c(C(=O)OCC)c1C	59.7%	83.1%	–	92.5%	-7.89% (active)	56.9%	50.4%	68.4%	66.2%	65.3%
CCCCCCNC(=O)Oc1ccc(/C(=C(/C)c2ccccc2)c2ccc(OCCN3CCCCCC3)cc2)cc1	76.7%	87.5%	–	6.58% (active)	12.5%	85%	-0.48% (active)	21.7%	68.2%	63.1%
CN(C)S(=O)(=O)c1oc(-c2ccccc2)nc1C#N	98.2%	99.6%	–	109%	74.2%	-64.7% (active)	66.1%	75.9%	34.7%	105%
Cn1cc(-c2cc(N)n3nc(-c4cn(C)c5ccc(Br)cc45)cc3n2)c2cc(Br)ccc21	109%	86.2%	–	69%	76.9%	102%	94%	118%	60.5%	91%
CN(C)CCCNc1c2ccc(Cl)cc2nc2c1oc1ccccc12	1.58% (active)	-9.39% (active)	–	-3.28% (active)	-1.97% (active)	2.37% (active)	2.06% (active)	1.47% (active)	4% (active)	-40.4% (active)
O=C(Nc1nc2ccc(O)cc2s1)c1cccc(C(F)(F)F)c1	84.2%	84.3%	–	56.7%	69%	35.6%	77.1%	107%	65.9%	57%
Fc1ccc(-c2cc3nc(C(Cl)Cl)nc(-c4ccccc4)n3n2)cc1	85.7%	-33.9% (active)	–	-69.1% (active)	-27.7% (active)	42.4%	5.34% (active)	-72.5% (active)	-33.8% (active)	-45.6% (active)
[Cl][Ru].c1ccc(-c2cc(-c3ccccn3)nc(-c3ccccn3)c2)cc1.c1ccc(-c2ccnc3c2ccc2c(-c4ccccc4)ccnc23)cc1	-18% (active)	-6.84% (active)	–	-63% (active)	-42.9% (active)	-52.8% (active)	6.1% (active)	-77.9% (active)	7.67% (active)	14.8%
Fc1ccc(-c2nc(C(Cl)Cl)nc3cc(-c4ccccc4)nn23)cc1	74.7%	-41.6% (active)	–	-67.6% (active)	12.8%	-41.4% (active)	70%	-76.3% (active)	-18.2% (active)	-45.1% (active)
CCOC(=O)c1c(Nc2ccccc2)nn2c(N)c(C#N)c(-c3ccccc3)nc12	83.3%	94.8%	–	93.2%	81.8%	89.7%	79.5%	87.4%	81.1%	–
O=C(c1ccc(Cl)cc1)C1[C@H](c2ccc(Cl)cc2)[C@@H](c2ccccc2)NC12C(=O)Nc1ccc(Br)cc12 (some centres undefined)	38.1%	56.2%	–	8.65% (active)	-1.5% (active)	66%	24.6%	55.9%	46.8%	29.2%
COc1ccc(C(=O)/C=C/c2ccc(OCc3ccc(Cl)cc3)c(OC)c2)cc1OC	56.4%	70.9%	–	61.9%	64.9%	68.3%	80.7%	88.4%	72.3%	–
COc1ccc(/C=N/NC(=O)c2[nH]c3ccc(Br)cc3c2-c2ccccc2)o1	49.7%	44.2%	–	0.221% (active)	33.2%	-54.6% (active)	13.3%	-47.8% (active)	20%	30.4%
COc1cc(/C=C/C(=O)c2cc(OC)c(OC)c(OC)c2)ccc1OCc1ccc(F)cc1	49.5%	49.7%	–	54%	44.7%	–	62.8%	70%	58.3%	51.2%
CC(C)Sc1nc(Nc2ccc(S(N)(=O)=O)cc2)c(C#N)c(-c2ccc(F)cc2)n1	–	–	–	–	–	73.5%	–	79%	25.1%	–
CCN1C(=S)N(c2ccccc2)C2NC(=O)N(/N=C/C=C/c3ccccc3OC)C21 (centres undefined)	98.9%	94.9%	–	89.2%	72.3%	89%	96.1%	122%	101%	87.9%
Clc1ccc2oc3c(NCCCn4ccnc4)c4ccccc4nc3c2c1	40%	41.5%	–	-25.9% (active)	47.2%	48.3%	6.65% (active)	55.2%	21.9%	32.7%
[Cl][Ru].c1ccc(-c2cccc(-c3ccccn3)n2)nc1.c1ccc(-c2ccnc3c2ccc2c(-c4ccccc4)ccnc23)cc1	80.1%	76.6%	–	54.8%	-12.5% (active)	–	89.3%	-60% (active)	32.6%	60.5%
CNC(=O)c1cc(-c2ccc(NC(=O)Nc3ccc(N4CCN(C)CC4)c(C(F)(F)F)c3)cc2)nc2cccnc12	84.6%	-78.4% (active)	–	-76.3% (active)	79.5%	-71.9% (active)	-97.1% (active)	-41% (active)	-81.7% (active)	-81.9% (active)
CCN1C(=S)N(CC)C2C1N=C(SC)N2/N=C/C=C/c1ccccc1[N+](=O)[O-] (centres undefined)	92.9%	92.3%	–	93.5%	79.7%	–	101%	120%	101%	–
Cc1cc(=O)oc2cc(OCCCOc3ccc(/C=C/C(=O)Nc4ccc(Cl)cc4)cc3)ccc12	79.5%	83%	–	-6.83% (active)	25.2%	82.6%	46.4%	68.2%	73.6%	28.6%
O=C(NNc1nc2cc(F)ccc2n2c(CN3CC4(COC4)C3)ccc12)c1cnccn1	7.31% (active)	22.7%	–	-7.69% (active)	45.2%	2.26% (active)	-6.84% (active)	20.2%	24.8%	13.2%
